# Source: PubChem BioAssay (NCATS)
# Inconclusive results are not listed. Where a call stands in place of a potency, no number is given. A number with no mark means an inactive call. Activity calls are given as the source filed them. Calls follow the shape of the dose curve; as a rule, active = well fitted curve in the direction sought with a large enough effect; inconclusive = small, poorly fitted or top-dose-only effect, or another doubt; inactive = no such curve, though single readings can be large; an effect the other way counts as inactive or inconclusive.
# How the values were obtained:
# CRL-7250 = normal cell line; experiment: Cytotoxic Profiling of Annotated Libraries Using Quantitative High-Throughput Screening (AID 1296008); settings: Five cell lines viability, CellTiter-Glo ATP luminescence, 48-72 h; max response: hits give low values; also: nearly all actives have a fitted effect of over 60% in size; also: potency is read from the fitted curve at half-maximal effect
# Outline: (§1)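 Cytotoxicity was measured as CellTiter-Glo ATP luminescence, read after 10 min at room temperature. Compound treatment of the cells lasted 48 or 72 hr at 37 degrees Celsius in a qHTS format.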
# HEK293 = experiment: as above; settings: Five cell lines viability, CellTiter-Glo ATP luminescence, 48-72 h; max response: hits give low values
# Outline: as §1
# HaCat = experiment: as above; settings: Five cell lines viability, CellTiter-Glo ATP luminescence, 48-72 h; max response: hits give low values
# Outline: as §1
# KB-3-1 = experiment: as above; settings: Five cell lines viability, CellTiter-Glo ATP luminescence, 48-72 h; max response: hits give low values
# Outline: as §1
# NIH3T3 [1] = experiment: as above; settings: Five cell lines viability, CellTiter-Glo ATP luminescence, 48-72 h; max response: hits give low values
# Outline: as §1
# NIH3T3 [2] = experiment: qHTS assay to identify novel small-molecules to repurpose for Merkel cell carcinoma treatment (AID 1296009); settings: MCC and control cell lines, CellTiter-Glo viability, 72 h; at 44.8 µM (top of the series) unless noted; also: nearly all actives have a fitted effect of over 60% in size
# Outline: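 72 hr, 37 degree celsius; NPC 8-pt / MIPE 11-pt dose response; compound pinned in DMSO; CellTiter-Glo, 10 min RT, luminescence; normalized to no-cell and DMSO controls.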
# C33A = experiment: Primary qHTS to identify gynecologic anti-cancer compounds using libraries of approved drugs and bioactive compounds (AID 1345084); settings: Gynecologic cancer cell panel viability, ATPlite luminescence, 48 h; series mostly up to 57.5 µM; also: nearly all actives have a fitted effect of over 55% in size; also: potency is read from the fitted curve at half-maximal effect
# Outline: (§2)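 Cytotoxicity screen measuring ATP content by luciferase luminescence. Each compound is applied at five concentrations for 48 h at 37 C with 5% CO2.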
# CAOV3 = experiment: as above; settings: Gynecologic cancer cell panel viability, ATPlite luminescence, 48 h; series mostly up to 57.5 µM
# Outline: as §2
# CASKI = experiment: as above; settings: Gynecologic cancer cell panel viability, ATPlite luminescence, 48 h; series mostly up to 57.5 µM
# Outline: as §2
# Es-2 = experiment: as above; settings: Gynecologic cancer cell panel viability, ATPlite luminescence, 48 h; series mostly up to 57.5 µM
# Outline: as §2
# HeLa = experiment: as above; settings: Gynecologic cancer cell panel viability, ATPlite luminescence, 48 h; series mostly up to 57.5 µM
# Outline: as §2
# Hek293T = experiment: as above; settings: Gynecologic cancer cell panel viability, ATPlite luminescence, 48 h, control line for the selectivity index; series mostly up to 57.5 µM
# Outline: as §2
# JEG-3 = experiment: as above; settings: Gynecologic cancer cell panel viability, ATPlite luminescence, 48 h; series mostly up to 57.5 µM
# Outline: as §2
# OV90 = experiment: as above; settings: Gynecologic cancer cell panel viability, ATPlite luminescence, 48 h; series mostly up to 57.5 µM
# Outline: as §2
# PA-1 = experiment: as above; settings: Gynecologic cancer cell panel viability, ATPlite luminescence, 48 h; series mostly up to 57.5 µM
# Outline: as §2
SMILES,outcome (CRL-7250),max response (HEK293) [%],max response (HaCat) [%],max response (KB-3-1) [%],outcome (NIH3T3 [1]),outcome (NIH3T3 [2]),Potency (C33A),Potency (CAOV3),outcome (CASKI),Potency (Es-2),Potency (HeLa),Potency (Hek293T),Potency (JEG-3),Potency (OV90),Potency (PA-1),max response (CRL-7250) [%],outcome (KB-3-1),Potency (HEK293)
C=C(C(=O)O)C1CC(O)C2(C)CCCC(C)(O)C2C1 (stereo not drawn),inactive,-8.07,-11.8,0.961,inactive,inactive,inactive,inactive,inactive,inactive,inactive,inactive,inactive,inactive,inactive,–,–,–
C=C1C(OC(C)=O)CCC2(C)CCC(C(C)(C)O)CC12 (stereo not drawn),–,-1.52,-5.19,1.41,inactive,inactive,inactive,inactive,inactive,inactive,inactive,inactive,inactive,–,inactive,-5.46,–,–
O=C(CCc1ccccc1)c1c(O)c([C@@H]2O[C@H](CO)[C@@H](O)[C@H](O)[C@H]2O)c(O)c([C@@H]2O[C@H](CO)[C@@H](O)[C@H](O)[C@H]2O)c1O,–,0.0644,3.51,8.16,inactive,inactive [at 17.4 µM],inactive,inactive,inactive,inactive,inactive,inactive,inactive,inactive,inactive,-8.34,–,–
CC1(C)[C@@H]2CC=C(CO[C@@H]3O[C@H](CO[C@@H]4OC[C@H](O)[C@H](O)[C@H]4O)[C@@H](O)[C@H](O)[C@H]3O)[C@H]1C2,–,2.49,-0.954,–,inactive,inactive [at 17.4 µM],inactive,inactive,inactive,inactive,inactive,inactive,inactive,inactive,inactive,0.583,inactive,–
O=C(N[C@H](Cc1ccccc1)C(=O)O)c1sc2cc(F)ccc2c1Cl,–,-2.83,-0.292,–,inactive,inactive,inactive,inactive,inactive,inactive,inactive,inactive,inactive,inactive,inactive,2.45,inactive,–
O=C(Nc1cc(-c2ccccc2)nn1-c1ccccc1)c1ccc([N+](=O)[O-])cc1,–,-12.1,1.9,-7.82,inactive,inactive,inactive,inactive,inactive,inactive,inactive,inactive,inactive,inactive,inactive,-6.57,–,–
CC/C=C\[C@H](O)[C@H](O)C1=C(C)C(=O)[C@]2(O1)C(=O)N[C@@](O)(C(=O)c1ccccc1)[C@@H]2O,inactive,2.91,-6.31,–,inactive,inactive [at 17.4 µM],inactive,inactive,inactive,inactive,inactive,inactive,inactive,inactive,inactive,–,inactive,–
CC1(CO)CCCC2(C)C3COC(=O)C3=CC(O)C12 (stereo not drawn),–,-8.01,-5.37,–,inactive,inactive,inactive,inactive,inactive,inactive,inactive,inactive,inactive,inactive,inactive,1.03,inactive,–
C=Cc1cc2oc(-c3ccc(O)c(F)c3)nc2cc1O,inactive,-3.32,-11,–,inactive,inactive,inactive,inactive,inactive,inactive,–,inactive,inactive,25.1 µM (active),inactive,–,inactive,–
O=C(NC1Cc2ccccc2N(C[C@@H](O)CO)C1=O)c1cc2cc(Cl)sc2[nH]1 (stereo partly drawn),–,–,-0.0172,3.62,inactive,inactive,inactive,inactive,inactive,inactive,inactive,inactive,inactive,inactive,inactive,-1.76,–,16.4 µM (active)
CC(C)(C)NS(=O)(=O)c1ccc(-c2ccc3[nH]nc(N)c3c2)cc1,–,-2.12,-19,8.07,inactive,inactive,inactive,inactive,inactive,inactive,inactive,inactive,inactive,inactive,inactive,-6.71,–,–
COc1c(-c2ccc(O)cc2)cc(OC)c2c1oc1cc(O)c(OC3OC(CO)C(O)C3O)cc12 (stereo not drawn),–,-3.64,-7.87,–,inactive,inactive [at 17.4 µM],inactive,inactive,inactive,inactive,inactive,inactive,inactive,inactive,inactive,-0.713,inactive,–
C=C1CCC2C(C)(C)CC(O)CC2(C)C1CCC(C)CCOC(=O)CCC(=O)O (stereo not drawn),–,-12.9,-1.5,-6.16,inactive,inactive [at 17.4 µM],inactive,inactive,inactive,inactive,inactive,inactive,inactive,inactive,inactive,-28.7,–,–
CC1=CC[C@@]2(C)CC[C@@](O)(C(C)C)[C@@H]2[C@@H](O)C1,–,0.0265,1.77,–,inactive,inactive,inactive,inactive,inactive,inactive,inactive,inactive,inactive,inactive,inactive,2.53,inactive,–
